The panel holds about 83,000 compounds, 20% with a hit somewhere; the sample as a whole holds those more often.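 Compound tested at a single concentration for 48 hours in 96-well plates; a percent growth value below 10 was scored as active.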 Calls of active or inactive are those of the source.
How the values were obtained:
Assay in all cases: NCI-60 one-dose screen, 48 h (100 = growth as untreated, 0 = no growth, -100 = all killed)
HCT-15 colon = conditions: 10 µM unless noted
HT29 colon = conditions: 10 µM unless noted
SNB-75 CNS = conditions: 10 µM unless noted
SNB-19 CNS = conditions: 10 µM unless noted
U251 CNS = conditions: 10 µM unless noted
PC-3 prostate = conditions: 10 µM unless noted
SK-MEL-5 melanoma = conditions: 10 µM unless noted
UACC-62 melanoma = conditions: 10 µM unless noted
LOX IMVI melanoma = conditions: 10 µM unless noted
SK-MEL-28 melanoma = conditions: 10 µM unless noted
SK-MEL-2 melanoma = conditions: 10 µM unless noted
EKVX NSCLC = conditions: 10 µM unless noted
SN12C renal = conditions: 10 µM unless noted
UO-31 renal = conditions: 10 µM unless noted
ACHN renal = conditions: 10 µM unless noted
CAKI-1 renal = conditions: 10 µM
A498 renal = conditions: 10 µM unless noted
TK-10 renal = conditions: 10 µM unless noted
MOLT-4 leukemia = conditions: 10 µM unless noted
CCRF-CEM leukemia = conditions: 10 µM unless noted

Measured: growth

CC[C@H]1[C@@H]2C=C[C@@H]3[C@H]4C/C=C\C(=O)NCCC[C@@H]5NC(=O)/C(=C(O)/C=C/[C@@H]4C[C@@H]3[C@H]2C[C@H]1C)C5=O
active: HCT-15 colon -29.4% | SNB-75 CNS -85.6% | SNB-19 CNS -40.6% | PC-3 prostate -35.3% | SK-MEL-5 melanoma -70.4% | LOX IMVI melanoma -84.8% | SN12C renal -66.1% | UO-31 renal -78.2% | ACHN renal -84.1% | CAKI-1 renal -41.3% | A498 renal -18.4%
inactive: HT29 colon 14.4% | U251 CNS 46.5% | UACC-62 melanoma 72.6% | SK-MEL-28 melanoma 60.9% | SK-MEL-2 melanoma 46% | EKVX NSCLC 15.3%

Nn1c(CN2CCN(c3cc4c(cc3F)c(=O)c(C(=O)O)cn4C3CC3)CC2)n[nH]c1=S
inactive: HCT-15 colon 106% | HT29 colon 97.8% | SNB-75 CNS 86.4% | SNB-19 CNS 99.6% | U251 CNS 112% | PC-3 prostate 105% | SK-MEL-5 melanoma 97.5% | UACC-62 melanoma 93.9% | LOX IMVI melanoma 103% | SK-MEL-28 melanoma 109% | SK-MEL-2 melanoma 95.9% | EKVX NSCLC 102% | SN12C renal 95.7% | UO-31 renal 91.7% | TK-10 renal 93.8% | A498 renal 97.7% | MOLT-4 leukemia 103%

Cc1c(C(C)(C)C)cc(C(C)(C)C)c2c1CN(C)CO2
inactive: HCT-15 colon 108% | HT29 colon 105% | SNB-75 CNS 102% | SNB-19 CNS 112% | U251 CNS 109% | PC-3 prostate 110% | SK-MEL-5 melanoma 127% | UACC-62 melanoma 114% | LOX IMVI melanoma 106% | SK-MEL-28 melanoma 102% | SK-MEL-2 melanoma 96.7% | EKVX NSCLC 105% | SN12C renal 107% | UO-31 renal 97% | TK-10 renal 102% | A498 renal 106% | CCRF-CEM leukemia 93.7% | MOLT-4 leukemia 109%

COc1ccc(Cn2cc3c(c2-c2cc(OC)c(OC)c(OC)c2)CCc2c(CO)noc2-3)cc1
inactive: HCT-15 colon 17.6% | SNB-75 CNS 40% | SNB-19 CNS 30.2% | U251 CNS 11.2% | PC-3 prostate 26.5% | UACC-62 melanoma 12.7% | LOX IMVI melanoma 30.6% | SK-MEL-28 melanoma 54% | SK-MEL-2 melanoma 49.5% | EKVX NSCLC 45.8% | SN12C renal 30.3% | UO-31 renal 30.1% | TK-10 renal 74.5% | A498 renal 18.2% | CCRF-CEM leukemia 19.6% | MOLT-4 leukemia 16.6%
active: HT29 colon 8.14% | SK-MEL-5 melanoma 5.04%

CCCC(C)(C)COC(=O)c1cccc(N)c1
inactive: HCT-15 colon 113% | HT29 colon 78.5% | SNB-75 CNS 94.5% | SNB-19 CNS 106% | U251 CNS 89.1% | PC-3 prostate 78.1% | SK-MEL-5 melanoma 102% | UACC-62 melanoma 96.6% | LOX IMVI melanoma 101% | SK-MEL-28 melanoma 117% | SK-MEL-2 melanoma 88% | EKVX NSCLC 101% | SN12C renal 98.4% | UO-31 renal 69.2% | TK-10 renal 84.5% | A498 renal 88.6% | CCRF-CEM leukemia 88.5% | MOLT-4 leukemia 56%

Nc1ncnc2c1c(C(F)(F)F)cn2[C@@H]1O[C@H](CO)[C@@H](O)[C@H]1O
inactive: SNB-19 CNS 14.6% | PC-3 prostate 12.1% | SN12C renal 15.7%
active: HCT-15 colon 4.22% | HT29 colon 1.42% | SNB-75 CNS -35.1% | U251 CNS 3.73% | SK-MEL-5 melanoma -32.1% | UACC-62 melanoma -38.6% | LOX IMVI melanoma 6.25% | SK-MEL-28 melanoma 1.5% | SK-MEL-2 melanoma -42.6% | EKVX NSCLC 3.57% | UO-31 renal 2.15% | TK-10 renal 4.15% | A498 renal -43.2% | CCRF-CEM leukemia 5.79% | MOLT-4 leukemia 0.0629%

O=S(c1ccccc1)c1ccc2nnnn2n1 (configuration not stated)
inactive: HCT-15 colon 79.8% | HT29 colon 92% | SNB-75 CNS 107% | SNB-19 CNS 107% | U251 CNS 103% | PC-3 prostate 96.6% | SK-MEL-5 melanoma 99.8% | UACC-62 melanoma 98.6% | LOX IMVI melanoma 89.7% | SK-MEL-28 melanoma 105% | SK-MEL-2 melanoma 98.9% | EKVX NSCLC 101% | SN12C renal 101% | UO-31 renal 73.1% | TK-10 renal 99% | A498 renal 86.6% | CCRF-CEM leukemia 44.9% | MOLT-4 leukemia 83.8%

O=S(=O)(O)c1ccc(F)cc1
inactive: HCT-15 colon 104% | HT29 colon 96.5% | SNB-75 CNS 101% | SNB-19 CNS 114% | U251 CNS 109% | PC-3 prostate 106% | SK-MEL-5 melanoma 105% | UACC-62 melanoma 107% | LOX IMVI melanoma 98.9% | SK-MEL-28 melanoma 111% | SK-MEL-2 melanoma 93.6% | EKVX NSCLC 101% | SN12C renal 111% | UO-31 renal 86.4% | TK-10 renal 90.2% | A498 renal 101% | CCRF-CEM leukemia 90.6% | MOLT-4 leukemia 98.5%

COc1ccc2c(c1)OC(N)=C(C#N)C2c1ccc(F)cc1 (configuration not stated)
inactive: HCT-15 colon 21.9% | SNB-19 CNS 30.1% | U251 CNS 31.3% | PC-3 prostate 27.9% | SK-MEL-5 melanoma 22.6% | UACC-62 melanoma 29.7% | LOX IMVI melanoma 39.1% | SK-MEL-28 melanoma 65% | SK-MEL-2 melanoma 18.5% | EKVX NSCLC 44.8% | SN12C renal 43.8% | UO-31 renal 41.8% | TK-10 renal 69.5% | CCRF-CEM leukemia 12.6% | MOLT-4 leukemia 28.3%
active: HT29 colon 5.87% | SNB-75 CNS 8.49% | A498 renal -3.77%

CC(=O)CC/C=C(\C)[C@H](O)[C@H](C)C(=O)O[C@H]1C[C@H](C)C=C2C=C[C@@]3(C)O[C@@H](O)CC(=O)[C@]3(C)[C@H]21
active: HCT-15 colon 0.209% | HT29 colon -33.8% | SNB-75 CNS -85.3% | SNB-19 CNS -12.3% | U251 CNS -25.9% | PC-3 prostate -31.2% | SK-MEL-5 melanoma -91.7% | UACC-62 melanoma -56.6% | LOX IMVI melanoma -55.1% | SK-MEL-28 melanoma -40.7% | SK-MEL-2 melanoma -59.7% | EKVX NSCLC -28.8% | SN12C renal -11.5% | UO-31 renal -28.6% | TK-10 renal -27.4% | A498 renal -66.2% | CCRF-CEM leukemia 4.28% | MOLT-4 leukemia -7.91%

Cc1c(F)cccc1NC(=O)c1sc2nc3c(cc2c1N)CCCCC3
inactive: HCT-15 colon 28.5% | HT29 colon 15.6% | SNB-75 CNS 76.2% | SNB-19 CNS 53.9% | U251 CNS 56.3% | PC-3 prostate 70.7% | SK-MEL-5 melanoma 39.2% | UACC-62 melanoma 27% | LOX IMVI melanoma 50.4% | SK-MEL-28 melanoma 68.7% | SK-MEL-2 melanoma 40.7% | EKVX NSCLC 64.7% | SN12C renal 84.6% | UO-31 renal 72.7% | TK-10 renal 85.3% | A498 renal 33.7% | MOLT-4 leukemia 30.7%

CC(=O)n1cc(/C=C2\N=C(c3ccc(Cl)cc3)N(c3ccc(S(=O)(=O)Nc4nccs4)cc3)C2=O)c2ccccc21
inactive: HCT-15 colon 95% | HT29 colon 103% | SNB-75 CNS 92.2% | SNB-19 CNS 67.7% | U251 CNS 56.2% | PC-3 prostate 72.6% | SK-MEL-5 melanoma 80.1% | UACC-62 melanoma 84.1% | LOX IMVI melanoma 93.2% | SK-MEL-28 melanoma 82.2% | SK-MEL-2 melanoma 89.2% | EKVX NSCLC 85.7% | SN12C renal 74.3% | UO-31 renal 70.4% | TK-10 renal 117% | A498 renal 74.9% | CCRF-CEM leukemia 47.8% | MOLT-4 leukemia 51.1%

C#CCn1c(-c2cc(OC)c(OC)cc2Br)nc(-c2ccccc2)c1-c1ccccc1
active: HT29 colon 9%
inactive: HCT-15 colon 29.7% | SNB-75 CNS 43.1% | SNB-19 CNS 55% | U251 CNS 45.4% | PC-3 prostate 25.2% | SK-MEL-5 melanoma 12.4% | UACC-62 melanoma 40% | LOX IMVI melanoma 34.9% | SK-MEL-28 melanoma 69.8% | SK-MEL-2 melanoma 28.1% | EKVX NSCLC 37.4% | SN12C renal 69.6% | UO-31 renal 33.9% | TK-10 renal 67.1% | A498 renal 37.7% | CCRF-CEM leukemia 39.2% | MOLT-4 leukemia 31.6%

COc1cc(C(=O)NNC(=O)c2ccccc2C(=O)O)cc(OC)c1OC
active: CCRF-CEM leukemia 5.04% | MOLT-4 leukemia -5.79%
inactive: HCT-15 colon 31.8% | HT29 colon 20.8% | SNB-75 CNS 86.3% | SNB-19 CNS 49.6% | U251 CNS 39.7% | PC-3 prostate 54.7% | SK-MEL-5 melanoma 38.2% | UACC-62 melanoma 39.8% | LOX IMVI melanoma 16.9% | SK-MEL-28 melanoma 75.6% | SK-MEL-2 melanoma 49.3% | EKVX NSCLC 83.4% | SN12C renal 40.9% | UO-31 renal 49% | TK-10 renal 72% | A498 renal 78.7%

Cc1cc(Nc2ccc(Cl)c(Cl)c2)nc(N)n1
inactive: HCT-15 colon 97.3% | HT29 colon 86.9% | SNB-75 CNS 72.3% | SNB-19 CNS 107% | U251 CNS 95.3% | PC-3 prostate 89.6% | SK-MEL-5 melanoma 83.9% | UACC-62 melanoma 89.1% | LOX IMVI melanoma 100% | SK-MEL-28 melanoma 101% | SK-MEL-2 melanoma 102% | EKVX NSCLC 54.7% | SN12C renal 106% | UO-31 renal 86.2% | TK-10 renal 87.3% | A498 renal 78.8% | CCRF-CEM leukemia 98.5% | MOLT-4 leukemia 78.8%

COc1ccc2c(-c3ccc(F)cc3)c(C#N)c(=NC(C)=O)oc2c1
inactive: HCT-15 colon 25.8% | HT29 colon 95.6% | SNB-75 CNS 34% | SNB-19 CNS 33.7% | U251 CNS 39.5% | PC-3 prostate 30.6% | SK-MEL-5 melanoma 24.7% | UACC-62 melanoma 32.1% | LOX IMVI melanoma 41.9% | SK-MEL-28 melanoma 69.7% | SK-MEL-2 melanoma 26.5% | EKVX NSCLC 62.8% | SN12C renal 56.9% | UO-31 renal 50.4% | TK-10 renal 78.1% | A498 renal 18.1% | MOLT-4 leukemia 29.6%

COc1ccc(NC(=O)Nc2ccc(-c3ccc(OC)c(OC)c3)nc2C)cc1
inactive: HCT-15 colon 91.8% | HT29 colon 68.8% | SNB-75 CNS 47.5% | SNB-19 CNS 71.5% | U251 CNS 22.1% | PC-3 prostate 81.4% | SK-MEL-5 melanoma 23% | UACC-62 melanoma 59.9% | LOX IMVI melanoma 88.8% | SK-MEL-28 melanoma 86.8% | SK-MEL-2 melanoma 79.6% | EKVX NSCLC 91.1% | SN12C renal 64.4% | UO-31 renal 81.7% | TK-10 renal 60.4% | A498 renal 71.9% | CCRF-CEM leukemia 97.2% | MOLT-4 leukemia 85.6%

Source: PubChem BioAssay (NCI)
